TLR4 MyD88 comp: inhibitors of TLR4-MyD88 association in cells, primary screen, cell-based, HeLa CL3-4, BLA complementation, FRET ratio; HeLa CL3-4 TLR4/MyD88 BLA complementation; inhibition, % at 8.4 µM; Toll-like receptor 4 (Homo sapiens) + Myeloid differentiation primary response protein …; AID 861, 2007; 200,000 tested, 0.18% active; in the data active = inhibition above about 25%
Mcl1 Bid PPI: Mcl-1/Bid binding inhibitors, primary screen, biochemical, TR-FRET, 1536-well. 220,000 tested, 0.97% active. Induced myeloid leukemia cell differentiation protein Mcl-1 (Homo sapiens), Q07820. AID 1021, 2008. inhibition, % at 21.7 µM. TR-FRET Mcl-1/Bid-Dy647 peptide binding;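 active = compounds that cut the binding signal by more than half at the single screening dose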;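 also: His-tagged Mcl-1 with europium anti-His antibody binding Bid BH3 peptide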
TLR9-MyD88 block: inhibitors of TLR9-MyD88 association in cells, primary screen, cell-based, CHO, BLA complementation, fluorescence; Toll-like receptor 9 (Homo sapiens) + Myeloid differentiation primary response protein …; CCF4 FRET ratio; inhibition, % at 4.98 µM; 340,000 tested, 0.21% active; AID 504734, 2011;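 active = inhibition above the mean over all tested compounds plus 3 SD, cut at about 21% in these data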
NOD2-RIPK2 inh: NOD2-RIPK2 binding disruptors in cells, primary screen, fluorescence, CHO cells, BLA complementation. Receptor-interacting serine/threonine-protein kinase 2 (Homo sapiens), O43353. CCF4 ratio. inhibition, % at 4.98 µM. 360,000 tested, 0.38% active; in the data active = inhibition above about 21%
Target sequence (O43353 whole entry, looked up): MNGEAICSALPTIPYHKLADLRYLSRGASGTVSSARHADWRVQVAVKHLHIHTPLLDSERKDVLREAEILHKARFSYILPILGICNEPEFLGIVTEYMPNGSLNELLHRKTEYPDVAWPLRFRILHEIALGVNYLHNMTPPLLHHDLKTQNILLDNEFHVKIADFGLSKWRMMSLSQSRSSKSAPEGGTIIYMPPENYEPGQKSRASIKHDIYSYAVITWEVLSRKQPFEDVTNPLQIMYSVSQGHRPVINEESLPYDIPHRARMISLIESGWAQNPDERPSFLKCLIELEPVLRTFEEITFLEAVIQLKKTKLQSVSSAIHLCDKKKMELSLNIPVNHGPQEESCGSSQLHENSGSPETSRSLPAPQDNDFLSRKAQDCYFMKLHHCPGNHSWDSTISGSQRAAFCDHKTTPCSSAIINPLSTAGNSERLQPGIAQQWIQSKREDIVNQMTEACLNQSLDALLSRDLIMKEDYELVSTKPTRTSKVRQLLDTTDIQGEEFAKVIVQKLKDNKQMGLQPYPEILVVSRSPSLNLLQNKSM
Mcl1-Noxa inh: Mcl-1/Noxa binding inhibitors, primary screen, biochemical, TR-FRET, 1536-well; TR-FRET Mcl-1/Noxa peptide binding, 2 h; Induced myeloid leukemia cell differentiation protein Mcl-1 (Homo sapiens), Q07820; AID 1022, 2008; 220,000 tested, 1.5% active; inhibition, % at 21.7 µM;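 active = compounds that cut the protein-peptide binding signal by more than 50% relative to plate controls in a single-dose test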;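 also: His-tagged Mcl-1 with rhodamine Noxa BH3 peptide and terbium anti-His antibody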
Mcl-1 Bim block: inhibitors of Bim peptide binding to Mcl-1, primary screen, biochemical, bead-based flow cytometry, multiplex. Induced myeloid leukemia cell differentiation protein Mcl-1 (Homo sapiens), Q07820. Bim peptide-Mcl-1 binding. inhibition, % at 10 µM. 190,000 tested, 0.1% active. AID 1009, 2008; in the data active = inhibition above about 40%
A number is an active result; - = inactive; . = no result shown; ! = repeats disagree. Most compounds without a hit are left out; they make up all but 1.8% or so of the library.

SMILES	TLR4 MyD88 comp	Mcl1 Bid PPI	TLR9-MyD88 block	NOD2-RIPK2 inh	Mcl1-Noxa inh	Mcl-1 Bim block
CCOc1cc(/C=N/Nc2nncc(-c3ccccc3)n2)ccc1O	-	-	-	-	-	-
CCNC(=O)C1CCCN(C(=O)c2ccc(C(F)(F)F)cc2)CC1 (stereo not drawn)	.	.	.	-	.	.
Cc1cc(C)c2nc(NNC(=O)c3cc(=O)c4ccccc4o3)sc2c1	-	-	-	-	65	-
CCN(C[C@H]1N[C@@](C)(C(=O)OC)[C@H]2C(=O)N(Cc3ccccc3)C(=O)[C@@H]12)C(=O)Nc1ccc(F)cc1	.	.	-	-	.	.
COc1ccc(C=NNc2ccc([N+](=O)[O-])cn2)cc1	.	.	-	-	.	.
Cc1cccc(NC(=O)Nc2ccccc2[N+](=O)[O-])n1	.	.	-	-	.	.
CCOC(=O)CSC1=NC(=O)/C(=C\c2ccc(OC(C)=O)cc2)S1	-	-	-	-	60	-
O=C(CCCSc1ccccc1)Nc1nc(-c2ccco2)c(-c2ccco2)s1	-	-	-	-	52	-
Cc1cc(C)cc(N(C(C)C(=O)N2CCCCC2)S(C)(=O)=O)c1 (stereo not drawn)	-	-	-	-	-	-
CS(=O)(=O)N1CCC(C(=O)Nc2cc(Cl)c(Cl)cc2Cl)CC1	.	.	-	-	.	.
COc1ccc(CCNC(=O)C2CCN(S(=O)(=O)c3cccc4nonc34)CC2)cc1OC	-	-	-	-	66	-
COc1ccc(CNC(=O)NC2CCCCC2)cc1	-	-	-	-	-	-
O=C(COc1ccccc1Cl)Nc1nnc(S(=O)(=O)N2CCCCCC2)s1	.	.	-	-	.	.
COc1cccc(C(=O)N2CCN(C(=O)COc3ccc4ccccc4c3)CC2)c1	.	.	-	-	.	.
O=C(N/N=C/c1ccccc1F)c1ccccc1OCc1ccccc1	.	.	-	-	.	.
OCCN1CCN(c2nc(NCc3ccco3)c3ccccc3n2)CC1	-	-	-	-	51	-
O=C(CSc1ccsc1[N+](=O)[O-])Nc1cc(F)ccc1F	-	-	-	-	104	-
CCc1nnc(NS(=O)(=O)c2ccc(NC(=S)NC(=O)/C=C/c3ccccc3)cc2)s1	-	-	-	-	58	-
COc1cc(OC)c(OC)cc1CNCc1ccco1	.	.	-	-	.	.
C#Cc1ccc([C@@H]2C=C(C(=O)NCc3ccccc3)O[C@H](OCc3ccc(CO)cc3)C2)cc1	-	-	-	-	-	-
O=C1S/C(=C\C=C\c2ccco2)C(=O)N1c1ccc(O)cc1	-	-	-	-	56	-
Cc1cccc2cc(/C=N/NC(=O)c3ccccc3O)c(Cl)nc12	-	-	-	-	83	-
CCOc1ccc(-c2nnc(SCC(=O)N3CCNC3=O)o2)cc1	.	.	-	-	.	.
N#Cc1c(-c2ccco2)cc(-c2ccccn2)nc1N	-	-	-	-	66	-
O=C(NCc1nnc(SCC(=O)N2CCCC2)o1)c1c(F)cccc1Cl	-	-	-	-	-	-
SMILES	TLR4 MyD88 comp	Mcl1 Bid PPI	TLR9-MyD88 block	NOD2-RIPK2 inh	Mcl1-Noxa inh	Mcl-1 Bim block
O=S(=O)(NCC(c1ccco1)N1CCN(c2ccccc2F)CC1)c1ccc2c(c1)OCCO2 (stereo not drawn)	-	-	-	-	-	-
O=C(Nc1cccc(S(=O)(=O)NC2=NCCC2)c1)c1cc(-c2ccco2)nc2ccccc12	.	-	-	-	98.5	.
Cc1nc(NC(=O)c2ccccc2)sc1-c1csc(Nc2ccc(C(=O)O)cc2)n1	.	91	-	-	90	.
CC(C)(C)S(=O)N1Cc2cc(=O)n(Cc3ccccc3)c(CCO)c2[C@H]1CCO (stereo partly drawn)	.	.	-	-	.	.
COc1ccc(C)cc1S(=O)(=O)N(C)CC(=O)NCc1ccco1	-	94	-	-	-	-
C=CCc1cccc2cc(C(=O)Nc3ccc(S(=O)(=O)Nc4nnc(CC)s4)cc3)c(=O)oc12	-	72	-	-	107	-
COc1ccc(N2CCN(C(CNS(=O)(=O)c3ccc4c(c3)OCCO4)c3ccco3)CC2)cc1 (stereo not drawn)	-	-	-	-	-	52
CC(Oc1ccccc1Cl)C(=O)Nc1ccc(S(=O)(=O)N2CCN(C)CC2)cc1 (stereo not drawn)	.	.	-	-	.	.
Cc1cc(N2CC(C)OC(C)C2)n2cc(-c3ccccc3)nc2n1 (stereo not drawn)	-	80	-	-	-	-
Cc1ccc(O)c(N=CC2=C(O)c3ccccc3C2=O)c1	-	-	-	-	63	-
CC(C)(C)CC(=O)Nc1nnc(SCC(=O)N2CCCCC2)s1	.	.	-	-	.	.
CCOC(=O)c1c(C)oc2c1c1c(c3ccccc32)OCN(Cc2cccnc2)C1	-	-	-	-	71	-
Cc1ccc(N2NC(=O)/C(=C\c3cc4c(cc3[N+](=O)[O-])OCO4)C2=O)cc1C	-	-	-	-	100	-
CC(=O)N1CCN(C(=O)CN2C(=O)NC(C)(c3ccc4ccccc4c3)C2=O)CC1 (stereo not drawn)	.	.	-	-	.	.
Cc1ccc(NC(=O)CNCCCN2CCOCC2)cc1S(=O)(=O)N1CCCCC1	.	51	-	-	-	.
Nc1ccc(C(=O)Nc2ccc(Nc3ccncc3)cc2)cc1	.	-	-	-	-	.
CCCc1cc(=O)oc2cc(C)cc(OC(C)C(=O)NCCN3CCOCC3)c12 (stereo not drawn)	.	.	-	-	.	.
Cc1cn(CC2COC(C)(C)O2)c(=O)[nH]c1=O (stereo not drawn)	-	-	-	-	73	-
CC(Sc1ccc(S(=O)(=O)N(C)C)cn1)C(=O)NC1CCCC1 (stereo not drawn)	.	.	-	-	.	.
Cc1ccc(CNC(=O)CN2C(=O)CSc3ccc(S(=O)(=O)N4CCC(C)CC4)cc32)cc1	.	.	-	-	.	.
Cc1c([N+](=O)[O-])c(C(=O)Nc2ccc3c(c2)OCCO3)nn1C	-	73	-	-	-	-
CC1(C)CC(=O)c2cnc3c(C#N)cnn3c2C1	-	53	-	-	-	-
Cc1ccc(C(=O)OCC(=O)Nc2ccccc2Sc2ccccc2)cc1C	-	-	-	-	-	-
c1ccc(Cn2nnc3c(NCc4ccc5c(c4)OCO5)nc(C4CC4)nc32)cc1	-	52	-	-	-	-
Cc1cc(/C=C2\C(=N)N3N=C(c4ccco4)SC3=NC2=O)c(C)n1Cc1ccccc1	.	-	-	-	63	.
N#C/C(=C/c1ccc(-c2ccccc2[N+](=O)[O-])o1)C(N)=O	-	-	-	-	-	-
O=C(NCc1nnc(SCC(=O)N2CCOCC2)o1)c1c(F)cccc1Cl	-	77	-	-	-	-
Oc1ccccc1Nc1nc(NCc2ccco2)c2ccccc2n1	.	-	-	-	60	.

From PubChem
